# Hit rate of the full screen: of about 2,500 compounds, about 980 (39%) were called active. The list is a sample of the results. Unmarked numbers belong to inactive results.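 Rule for the calls: active = mean inhibition at 5 µM reaching about 45% (limit read from the data); inactive = the rest.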
# Assay: Gli-SUFU pathway antagonists, confirmation, single concentration, luciferase luminescence, Sufu-KO-LIGHT cells (AID 602428);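 note: plate controls were DMSO-treated cells for no effect and wells lacking cells for full effect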
# Settings: Gli luciferase reporter, at 5 µM, active compounds read high
row,Structure (SMILES),inhibition
1,C=CCn1c(SCC(=O)CC(=O)OCC)nc2cc(C(=O)N3CCC(C(N)=O)CC3)ccc2c1=O,20.4%
2,O=C(Nc1cccc(S(=O)(=O)Nc2ccc(Cl)cc2)c1)c1ccc2c(c1)OCCO2,37.7%
3,CCNC(=S)N(CCN(CC)CC)Cc1cc2cc3c(cc2[nH]c1=O)OCO3,20.6%
4,O=C(C[C@H]1C/C=C\C[C@@H](NC(=O)OCC2c3ccccc3-c3ccccc32)C(=O)O[C@@H](c2ccccc2)CNC1=O)N[C@H](CO)Cc1ccccc1,57.2% (active)
5,C=CCC1(CC=C)CCCN1C(=O)c1cc(COc2ccc(-n3cncn3)cc2)on1,78.5% (active)
6,Cc1nonc1C1CCCN1C(=O)c1cc(COc2cccc(C(F)(F)F)c2)on1 (stereo not given),26.7%
7,Cc1ccc(S(=O)(=O)NC(C)C(=O)Nc2ccccc2C(=O)N2CCCC2)cc1 (stereo not given),14.3%
8,CCOc1ccc(-n2c(O)c(/C=N/c3ccnn3Cc3ccncc3)c3ccccc3c2=O)cc1,28%
9,CNc1nnc(-c2ccco2)s1,23.3%
10,Cc1cc(NC(=O)c2cccc(N3C(=O)CCC3=O)c2)no1,20.1%
11,COc1ccc(C(=O)NCc2nnc(SCCOc3ccccc3)n2C)cc1,28.6%
12,Cc1cc2[nH]ncc2cc1NC(=S)NC(=O)c1ccccc1,6.93%
13,COCCn1c(CN2CCC(Cc3ccccc3)CC2)nc2c1c(=O)n(C)c(=O)n2C,58.7% (active)
14,CC(C)(C)c1ccc(Oc2ccc(N)cc2)cc1,80.1% (active)
15,CCc1c(C)[nH]c(=S)c(C#N)c1C,25.3%
16,CN(C)CCSc1nc(N)c2c3c(sc2n1)COC(C)(C)C3,16.1%
17,CC(=O)N1CCCc2cc(S(=O)(=O)N3CCCC(C(=O)N4CCN(c5cccc(Cl)c5)CC4)C3)ccc21 (stereo not given),66.9% (active)
18,Cc1c(Cl)c([N+](=O)[O-])nn1Cc1ccc(C(=O)N/N=C\c2cc(Cl)ccc2O)o1,57.9% (active)
19,COc1cc(C(=O)OC(C)C(=O)NCC2CCCCC2)cc(NC(=O)c2ccco2)c1OC (stereo not given),13.1%
20,COc1ccc(Cn2c(-c3ccc(Cl)cc3)c[n+]3ccccc23)cc1,63.2% (active)

row,Structure (SMILES),inhibition
1,Cc1ccc(-c2nc3c(cnn3-c3ccccc3)c(=O)o2)cc1,38.2%
2,O=C1/C(=C/c2ccc(F)cc2)SC(=S)N1NS(=O)(=O)c1ccccc1,15.2%
3,CN(C)c1cc[n+](Cc2ccccc2)cc1,53% (active)
4,COc1ccc(NS(=O)(=O)c2ccc(N3CCN(CCO)CC3)c([N+](=O)[O-])c2)cc1,45.5% (active)
5,O=c1c2ccccc2nc2n1C(CSCc1cccc(C(F)(F)F)c1)CS2 (stereo not given),67.6% (active)
6,CCOc1cccc(/C=N/NC(=S)NCCN2CCOCC2)c1O,24.5%
7,Cc1ccsc1C(=O)OCC(=O)c1cc(C)n(CC2CCCO2)c1C (stereo not given),85.5% (active)
8,Brc1c(CSc2nncc3ccccc23)nc2ccccn12,12.7%
9,COc1cc(C(=O)OC2CCOC2=O)c([N+](=O)[O-])cc1OC (stereo not given),7.05%
10,CCOc1ccc(-n2c(O)c(/C=N/Nc3nc(C)cc(C)n3)c3ccccc3c2=O)cc1,78.3% (active)
11,Cc1onc(-c2ccccc2)c1C(=O)Nc1ccccc1C#N,14.9%
12,CC(=O)c1c(C)[nH]c(C(=O)OCC(=O)Nc2sc3c(c2C#N)CCCC3)c1C,59% (active)
13,COc1ccccc1CCNC(=O)C(=O)NCCC1CCCCN1S(=O)(=O)c1cccs1 (stereo not given),48.8% (active)
14,CNc1ccc(SC#N)cc1,13.2%
15,O=C1C=C(c2ccnc3cc(Cl)ccc23)C[C@@H](c2ccc3c(c2)OCO3)C1,61% (active)
16,CC(=O)Nc1cccc(OCC(=O)/C=C2\N(C)c3ccccc3C2(C)C)c1,54.9% (active)
17,CCN(CC(=O)Nc1cc(Cl)ccc1C)C(=O)CSCc1ccc(C)cc1,28.9%
18,O=[N+]([O-])c1ccc(N2CCN(CC(O)COc3ccccc3)CC2)cc1 (stereo not given),27.5%
19,Cc1ccc(C)c(S(=O)(=O)N2CCN(c3ncnc4sccc34)CC2)c1,54% (active)
20,CCCCC(=O)NC(c1ccc(OC)c(OC)c1)c1ccc2cccnc2c1O (stereo not given),55% (active)

row,Structure (SMILES),inhibition
1,COc1ccc2nc(SCC(=O)Nc3c(C)cc(C)cc3C)[nH]c2c1,23.1%
2,CCCCNc1nc2c(c(=O)n(C)c(=O)n2C)n1Cc1cccc(OC)c1,72.5% (active)
3,Cc1cc([N+](=O)[O-])c(-c2ccc(/C=N/n3cnnc3)o2)cc1Cl,15.1%
4,CCc1c(C)nc2cc(C)[nH]n2c1=O,29.9%
5,CN(C)C(CNC(=O)Cc1ccc([N+](=O)[O-])cc1)c1ccccc1 (stereo not given),16.5%
6,CN1C(CC(=O)Nc2ccc(Br)cc2)c2ccccc2CC1(C)C (stereo not given),11.3%
7,O=C(Nc1cc2c3c(c1)C1CCCC1CN3CC1CCCC21)c1ccc([N+](=O)[O-])cc1 (stereo not given),79% (active)
8,Cn1c(=O)c2c(nc(NCCc3ccccc3)n2Cc2ccccc2)n(C)c1=O,57.1% (active)
9,Cc1ccc(S(=O)(=O)N(Cc2cc3ccccc3[nH]c2=O)CC2CCCO2)cc1 (stereo not given),21.7%
10,Cc1nn(C)c(Cl)c1CN1CCC(n2nccc2NC(=O)C2CCCC2)CC1,14%
11,CC(C)(CNC(=O)c1ccc(Cl)c(S(=O)(=O)N2CCc3ccccc3C2)c1)N1CCOCC1,22.8%
12,Cc1ccc(S(=O)(=O)N2C[C@@H]3CCCC[C@@H]3[C@@H](C)[C@H]2c2cn(Cc3ccccc3)c3ccc(F)cc23)cc1,83.6% (active)
13,COc1ccc(NC(=O)[C@H](NC(=O)[C@@H]2Cc3ccccc3CN2)c2ccccc2)cc1,17.9%
14,CC[n+]1c(C)n(-c2ccccc2)c2ccc(NC(C)=O)cc21,80.2% (active)
15,COC(=O)c1ccccc1NC(=O)C1(S(=O)(=O)c2ccc(Cl)cc2)CC1,15.8%
16,COc1ccc(Cc2nnc(N/N=C/c3ccccc3O)[nH]c2=O)cc1OC,73.7% (active)
17,Cc1ccc(C(=O)C[n+]2cc(-c3ccccc3)n3c2CCCCC3)cc1,70.7% (active)
18,CC1(C)CC2CC(C)(CN2c2ncnc3ccc(Br)cc23)C1 (stereo not given),41.5%
19,O=C(Cn1cc(C(=O)C2CC2)c2ccccc21)Nc1ccccc1Cl,60.3% (active)
20,COc1cccc(-n2cc(C(=O)O)c3ccccc3c2=O)c1,22.9%
